# In the supplement of paper PMC9262897, “Low-cost anti-mycobacterial drug discovery using engineered E. coli” (Nature Communications, 2022):
# Where a name gives a salt, the structure may show the parent alone. ± gives the standard deviation of the averaged measurements.
# Key:
# Experiment in all cases: growth (OD600 after 10 h); higher = more growth (less inhibition)
# [1] = system: E. coli TESEC Alr+ wild-type control; details: compound 0.1 mM; raw OD600 reference: median of DMSO wells 0.241, cell-free background 0.041
# Protocol: (§1)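 TESEC Mtb Alr E. coli, or the Alr+ wild-type control, in 384-well plates with Prestwick library compounds at 0.1 mM and 1% DMSO, across arabinose induction levels of 1E3 to 1E7 nM. Growth is read as OD600 after 10 h at 37 °C in triplicate biological replicates.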
# E. coli TESEC Mtb Alr [2] = details: compound 0.1 mM
# Protocol: as §1
# E. coli TESEC Mtb Asd = details: compound 0.1 mM
# Protocol: (§2)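 TESEC E. coli strains in which the native enzyme is deleted and replaced by arabinose-inducible Mtb Asd, DapB, CysH or TrpD, each grown in its selective medium. Strains were screened against the Prestwick library at 0.1 mM and 1% DMSO in 384-well format at low and high arabinose induction. Growth is read as OD600 after 10 h in triplicate.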
# E. coli TESEC Mtb DapB = details: compound 0.1 mM
# Protocol: as §2
# E. coli TESEC Mtb Alr [3] = details: compound 0.1 mM; remark: listed apart in the source
# Protocol: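 TESEC Mtb Alr E. coli (ΔaraC ΔtolC ΔentC Δalr ΔdadX, arabinose-inducible Mtb Alr) or the Alr+ wild-type control strain, grown in defined M9-fructose medium without D-alanine in 96-well plates with Prestwick library compounds at 0.1 mM and 1% DMSO. Low Alr induction is 0.1 µM arabinose and high induction is 10 mM arabinose.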
# [4] = arabinose 1000 nM, raw OD600 reference: median of DMSO wells 0.294, cell-free background 0.041
# [5] = arabinose 10000 nM, raw OD600 reference: median of DMSO wells 0.264, cell-free background 0.041
# [6] = arabinose 100000 nM, raw OD600 reference: median of DMSO wells 0.201, cell-free background 0.041
# [7] = arabinose 1000000 nM, raw OD600 reference: median of DMSO wells 0.193, cell-free background 0.041
# [8] = arabinose 10000000 nM, raw OD600 reference: median of DMSO wells 0.146, cell-free background 0.041
# [9] = arabinose induction (level): High, raw OD600 reference: median of DMSO wells 0.331, cell-free background 0.041
# [10] = arabinose induction (level): Low, raw OD600 reference: median of DMSO wells 0.417, cell-free background 0.041
# [11] = arabinose induction (level): High, raw OD600 reference: median of DMSO wells […], cell-free background 0.041
# [12] = arabinose induction (level): Low, raw OD600 reference: median of DMSO wells 0.227, cell-free background 0.041
# [13] = arabinose 100 nM, raw OD600 reference: median of DMSO wells 0.413, cell-free background 0.052
# [14] = arabinose 10000000 nM, raw OD600 reference: median of DMSO wells […], cell-free background 0.052
SMILES,growth [1],growth (E. coli TESEC Mtb Alr [2]; [4]),growth (E. coli TESEC Mtb Alr [2]; [5]),growth (E. coli TESEC Mtb Alr [2]; [6]),growth (E. coli TESEC Mtb Alr [2]; [7]),growth (E. coli TESEC Mtb Alr [2]; [8]),growth (E. coli TESEC Mtb Asd; [9]),growth (E. coli TESEC Mtb Asd; [10]),growth (E. coli TESEC Mtb DapB; [11]),growth (E. coli TESEC Mtb DapB; [12]),growth (E. coli TESEC Mtb Alr [3]; [13]),growth (E. coli TESEC Mtb Alr [3]; [14])
COc1cccc2c1C(=O)c1c(O)c3c(c(O)c1C2=O)C[C@@](O)(C(=O)CO)C[C@@H]3O[C@H]1C[C@H](N)[C@H](O)[C@H](C)O1 [Doxorubicin hydrochloride],0.0471 ± 0.00081,0.0479 ± 0.0023,0.047 ± 0.002,0.0467 ± 0.00066,0.04497 ± 0.00012,0.0474 ± 0.0025,0.0664 ± 0.0059,0.0616 ± 0.0028,0.0535 ± 0.00072,0.0539 ± 0.001,0.0599 ± 0.0035,0.0585 ± 0.00087
CCCc1nn(C)c2c(=O)[nH]c(-c3cc(S(=O)(=O)N4CCN(C)CC4)ccc3OCC)nc12 [Sildenafil],0.201 ± 0.016,0.235 ± 0.01,0.275 ± 0.014,0.186 ± 0.016,0.1606 ± 0.00076,0.1693 ± 0.0008,0.233 ± 0.013,0.399 ± 0.035,0.199 ± 0.01,0.27 ± 0.045,0.406 ± 0.0068,0.2931 ± 0.0018
Cc1cc(C)nc(NS(=O)(=O)c2ccc(N)cc2)n1 [Sulfamethazine sodium salt],0.242 ± 0.0082,0.293 ± 0.015,0.252 ± 0.013,0.215 ± 0.016,0.165 ± 0.0038,0.142 ± 0.0032,0.408 ± 0.021,0.449 ± 0.042,0.191 ± 0.0082,0.269 ± 0.022,0.413 ± 0.012,0.335 ± 0.0075
Cn1c(=O)c2c(ncn2CC2OCCO2)n(C)c1=O [Doxofylline],0.248 ± 0.0076,0.302 ± 0.015,0.259 ± 0.01,0.197 ± 0.017,0.179 ± 0.011,0.158 ± 0.0092,0.476 ± 0.018,0.469 ± 0.035,0.1957 ± 0.00055,0.238 ± 0.0011,0.408 ± 0.0051,0.334 ± 0.01
COC(=O)C1=C(C)NC(C)=C(C(=O)OCCN(C)Cc2ccccc2)C1c1cccc([N+](=O)[O-])c1 (centres undefined) [Nicardipine hydrochloride],0.0481 ± 0.0012,0.0453 ± 0.0013,0.04637 ± 0.00021,0.049 ± 0.0015,0.045 ± 0.0027,0.0566 ± 0.0042,0.054 ± 0.0024,0.0558 ± 0.0072,0.107 ± 0.079,0.0547 ± 0.0015,0.3938 ± 0.0022,0.0545 ± 0.0036
C#Cc1cccc(Nc2ncnc3cc(OCCOC)c(OCCOC)cc23)c1 [Erlotinib],0.193 ± 0.0065,0.256 ± 0.01,0.236 ± 0.0081,0.202 ± 0.0068,0.146 ± 0.0076,0.185 ± 0.01,0.349 ± 0.093,0.303 ± 0.066,0.161 ± 0.0058,0.201 ± 0.0093,0.411 ± 0.005,0.35 ± 0.012
O=c1oc2ccccc2c(O)c1Cc1c(O)c2ccccc2oc1=O [Dicumarol],0.178 ± 0.001,0.159 ± 0.0018,0.1609 ± 0.0012,0.149 ± 0.0042,0.0997 ± 0.0013,0.126 ± 0.0032,0.289 ± 0.049,0.262 ± 0.049,0.18 ± 0.014,0.199 ± 0.046,0.128 ± 0.022,0.0655 ± 0.0074
CC(C)(Oc1ccc(Cl)cc1)C(=O)O [Clofibric acid],0.253 ± 0.0056,0.313 ± 0.011,0.256 ± 0.01,0.201 ± 0.015,0.171 ± 0.0038,0.154 ± 0.0039,0.443 ± 0.024,0.442 ± 0.025,0.199 ± 0.016,0.251 ± 0.037,0.404 ± 0.011,0.305 ± 0.011
CC1COc2c(N3CCN(C)CC3)c(F)cc3c(=O)c(C(=O)O)cn1c23 (centres undefined) [Ofloxacin],0.04363 ± 5.8e-05,0.0426 ± 0.00057,0.03877 ± 0.00015,0.0435 ± 0.0001,0.03957 ± 0.00029,0.044 ± 0.0001,0.0587 ± 0.0023,0.0597 ± 0.0025,0.0501 ± 0.0018,0.05347 ± 0.00015,0.0542 ± 0.0012,0.05103 ± 0.00031
Cn1c(=O)c2[nH]cnc2n(C)c1=O [Aminophylline],0.246 ± 0.005,0.292 ± 0.012,0.262 ± 0.0083,0.196 ± 0.0098,0.195 ± 0.0022,0.134 ± 0.0058,0.287 ± 0.065,0.457 ± 0.018,0.226 ± 0.017,0.234 ± 0.023,0.406 ± 0.015,0.355 ± 0.019
C#C[C@]1(O)CC[C@H]2[C@@H]3[C@H](C)CC4=C(CCC(=O)C4)[C@H]3CC[C@@]21C [Tibolone],0.141 ± 0.0097,0.162 ± 0.017,0.155 ± 0.031,0.15 ± 0.021,0.0695 ± 0.00095,0.148 ± 0.0066,0.167 ± 0.036,0.316 ± 0.047,0.17 ± 0.0045,0.172 ± 0.0081,0.362 ± 0.046,0.137 ± 0.003
c1ccc([C@H]2CN3CCSC3=N2)cc1 [Levamisole hydrochloride],0.253 ± 0.0028,0.286 ± 0.0062,0.279 ± 0.005,0.209 ± 0.017,0.186 ± 0.0053,0.142 ± 0.0042,0.364 ± 0.033,0.428 ± 0.026,0.182 ± 0.0088,0.214 ± 0.023,0.413 ± 0.0046,0.353 ± 0.019
O=C1NCC2(CCN(CCc3ccccc3)CC2)O1 [Fenspiride hydrochloride],0.248 ± 0.0052,0.288 ± 0.013,0.27 ± 0.0043,0.199 ± 0.0053,0.185 ± 0.0044,0.148 ± 0.0017,0.366 ± 0.098,0.45 ± 0.025,0.199 ± 0.011,0.253 ± 0.048,0.415 ± 0.0097,0.336 ± 0.0092
C[C@@H]1C[C@H]2[C@@H]3C[C@H](F)C4=CC(=O)C=C[C@]4(C)[C@@]3(Cl)[C@@H](O)C[C@]2(C)[C@H]1C(=O)COC(=O)C(C)(C)C [Clocortolone pivalate],0.24 ± 0.0038,0.307 ± 0.0044,0.29 ± 0.013,0.206 ± 0.031,0.2 ± 0.027,0.151 ± 0.0033,0.198 ± 0.0099,0.322 ± 0.059,0.21 ± 0.0076,0.254 ± 0.0078,0.433 ± 0.0058,0.377 ± 0.017
Cc1ncc([N+](=O)[O-])n1CC(O)CCl (centres undefined) [Ornidazole],0.233 ± 0.0094,0.282 ± 0.012,0.268 ± 0.007,0.225 ± 0.019,0.177 ± 0.0086,0.1385 ± 0.00036,0.381 ± 0.015,0.421 ± 0.028,0.191 ± 0.0088,0.218 ± 0.031,0.409 ± 0.0059,0.369 ± 0.02
CN(C)CCn1nnnc1SCC1=C(C(=O)O)N2C(=O)[C@@H](NC(=O)Cc3csc(N)n3)[C@H]2SC1 [Cefotiam hydrochloride],0.11 ± 0.0087,0.039 ± 0.0012,0.0413 ± 0.00046,0.0507 ± 0.0078,0.045 ± 0.00078,0.0878 ± 0.0087,0.265 ± 0.012,0.34 ± 0.061,0.218 ± 0.018,0.195 ± 0.019,0.0473 ± 0.0012,0.244 ± 0.049
CC(=O)N(O)CCCCCNC(=O)CCC(=O)N(O)CCCCCNC(=O)CCC(=O)N(O)CCCCCN [Deferoxamine mesylate],0.0549 ± 0.00064,0.054 ± 0.0048,0.0561 ± 0.0031,0.0487 ± 0.0017,0.0567 ± 0.0044,0.0625 ± 0.00017,0.139 ± 0.015,0.141 ± 0.027,0.137 ± 0.021,0.13 ± 0.0032,0.113 ± 0.046,0.0677 ± 0.0037
